PolyA inhibitor – yeast polyadenylation inhibition; AID 1875; S. cerevisiae SKY197-pL101 polyadenylation reporter, beta-gal luminescence; efflux-impaired pdr1/pdr3 knockout yeast; score 100 = 6 SD above DMSO; actives 0.02% (n = 300,000); activity score, % at 12 µM;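 active = lowest replicate activity score at least 50, where 100 means six control SD above control mean; inconclusive = lowest score under 50 but half or more replicates reach 50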;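 note: yeast exposed to compound for 9 h at 30 °C; higher score means more reporter readthrough which indicates perturbed polyadenylation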
EBNA-1 inhibitor – blocks EBNA-1 binding to DNA | AID 1950 | inhibition, % at 14.8 µM | actives 0.34% (n = 300,000) | EBNA-1 DNA binding, fluorescence polarization; in the data active = inhibition above about 28%
dFosB act – mouse delta FosB homodimer activation. P13346. purified delta FosB, TAMRA-CDK5 oligo fluorescence polarization; percent of positive-control signal above neutral wells. activation, % at 25 µM. actives 0.99% (n = 340,000);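 active = mean activation above about 17%, with every replicate also reaching it, limit read from the data, passing the limit was not always enough; inconclusive = only one of the two conditions met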
Target sequence (P13346 whole entry, looked up): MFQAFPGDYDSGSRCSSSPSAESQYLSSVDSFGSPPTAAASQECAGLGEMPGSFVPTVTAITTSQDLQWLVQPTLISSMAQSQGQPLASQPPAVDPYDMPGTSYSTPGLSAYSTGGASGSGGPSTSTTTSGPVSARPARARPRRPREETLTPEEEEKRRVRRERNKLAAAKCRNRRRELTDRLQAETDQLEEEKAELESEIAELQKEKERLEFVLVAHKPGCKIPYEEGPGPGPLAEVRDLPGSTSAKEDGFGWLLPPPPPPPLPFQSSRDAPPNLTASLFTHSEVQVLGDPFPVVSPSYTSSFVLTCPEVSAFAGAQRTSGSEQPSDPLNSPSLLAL
NALP3 yeast inh – blocks the NALP3 inflammasome reconstituted in yeast; actives 0.39% (n = 330,000); inhibition, % at 10 µM; Yeast reconstituted NLRP3/ASC/caspase-1, beta-gal luminescence, 24 h;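 active = inhibition of 50% or more; inactive = inhibition below 50%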
NALP1 inh – NALP1 inhibition; S. cerevisiae NALP1/ASC/caspase-1 growth, X-gal OD620, 72 h; inhibition, % at 10 µM; actives 0.61% (n = 280,000); in the data active = inhibition mostly above about 24%, no sharp cut-off; inactive = mostly below about 32%
ZTA counter – counter-screen for EBNA-1 inhibitors: inhibitors of Epstein-Barr virus ZTA | P03206 | ZTA-DNA binding, fluorescence polarization | inhibition, % at 11 µM | actives 0.15% (n = 320,000); in the data active = inhibition above about 33%
Target sequence (P03206 whole entry, looked up): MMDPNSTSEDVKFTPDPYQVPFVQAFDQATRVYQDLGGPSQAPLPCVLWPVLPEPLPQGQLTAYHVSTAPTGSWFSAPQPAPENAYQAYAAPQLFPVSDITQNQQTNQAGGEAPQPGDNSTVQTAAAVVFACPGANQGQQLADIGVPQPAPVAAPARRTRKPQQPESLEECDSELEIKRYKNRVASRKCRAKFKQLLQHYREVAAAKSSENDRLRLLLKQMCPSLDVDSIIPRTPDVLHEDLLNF
NALP3 yeast conf – NALP3 inhibition confirmation in yeast; shares compounds with NALP3 yeast inh; yeast expressing human NALP3, luminescence; inhibition, % at 10 µM; actives 81% (n = 1,300); AID 435006; in the data active = inhibition above about 48%
Casp1-ASC yeast – active in yeast caspase-1-ASC counter-screen for NALP3 inhibitors; actives 66% (n = 1,000); AID 488784; inhibition, % at 10 µM; shares compounds with NALP3 yeast inh; yeast expressing Caspase-1-ASC, luminescence counter screen
NALP3 retest – confirmation retest of NALP3 inhibitors in yeast; shares compounds with NALP3 yeast inh; yeast expressing human NALP3, luminescence read-out; inhibition, % at 10 µM; actives 53% (n = 1,000); AID 488794
Of the large screens only hits and unclear results are named; the others gave an inactive call (follow-up assays come after a bar, where shown). An excerpt weighted towards active compounds, which were near 2.2% of everything screened. Cut-off read from the data, not from the text of the source, unless noted: active = inhibition above about 50%; inactive = the rest.

Cc1nc2cc(NC(=O)c3ccc(Br)s3)ccc2s1	NALP3 yeast inh 51 | NALP3 yeast conf 69 | Casp1-ASC yeast inactive | NALP3 retest inactive
CCCCCc1nnc(NC(=O)c2ccc(N3CCCC3=O)cc2)s1	none (no result: NALP1 inh)
CCn1c(O)c(C=Nc2ccccc2)sc1=S	NALP3 yeast inh 54 (no result: dFosB act) | NALP3 yeast conf 58 | Casp1-ASC yeast 56 | NALP3 retest 60
CCOC(=O)C1=Nc2ccccc2C1=[N+]=[N-]	NALP3 yeast inh 82, NALP1 inh 75 | NALP3 yeast conf 89 | Casp1-ASC yeast 97 | NALP3 retest 87
CCCC(=O)N(c1ccc(OCC)cc1)S(=O)(=O)c1ccc2c3c(cccc13)C(=O)N2C	none
N#CCCN(C(=O)COC(=O)c1cc(=O)c2ccccc2o1)c1ccccc1	none (no result: PolyA inhibitor, EBNA-1 inhibitor, NALP1 inh)
Cc1cc(C)c(S(=O)(=O)N2CCCCC2CCNC(=O)C(=O)NCc2ccccn2)c(C)c1 (configuration not stated)	none (no result: NALP1 inh)
c1ccc2c(c1)Cn1c-2nc2ccccc21	NALP3 yeast inh 70.5 (no result: NALP1 inh) | NALP3 yeast conf 73.4 | Casp1-ASC yeast 84.0 | NALP3 retest 77.2
Cc1ccccc1C(=O)Nc1nnc(-c2ccco2)s1	NALP3 yeast inh 62.1 | NALP3 yeast conf 48.9 | Casp1-ASC yeast inactive | NALP3 retest inactive
CC1(C)CC(=O)C=C(c2cccc(Cl)c2O)C1	NALP3 yeast inh 71.0 (no result: PolyA inhibitor, EBNA-1 inhibitor, NALP1 inh) | NALP3 yeast conf 64.7 | Casp1-ASC yeast 75.3 | NALP3 retest 61.6
C=CCOc1nc2c(c(=O)n(Cc3ccc(Cl)cc3)c(=O)n2C)n1C	NALP3 yeast inh 55 | NALP3 yeast conf inactive | Casp1-ASC yeast inactive | NALP3 retest inactive
Cc1nc2ccc(NS(=O)(=O)c3ccc(Br)cc3)cc2s1	none (no result: PolyA inhibitor, EBNA-1 inhibitor, NALP1 inh)
CCN(C[C@H]1N[C@@](CC)(C(=O)OC)[C@H]2C(=O)N(C)C(=O)[C@@H]12)C(=O)Nc1ccccc1	none (no result: PolyA inhibitor, EBNA-1 inhibitor, NALP1 inh, ZTA counter)
CCN1CCc2c(OCc3ccc(C)cc3)cccc2C1=O	none (no result: PolyA inhibitor)
CC(C)c1ccc(CN2C(=O)NC3(CCCCCC3)C2=O)cc1	none
O=C(O)C(Cc1ccccc1)N1C(=O)/C(=C/C=C/c2ccco2)SC1=S (configuration not stated)	none (no result: EBNA-1 inhibitor, NALP3 yeast inh, ZTA counter)
Cc1ccc(NC(=O)c2ncn(CC(=O)NCc3ccccc3)n2)cc1C	none (no result: PolyA inhibitor, EBNA-1 inhibitor, NALP3 yeast inh, NALP1 inh, ZTA counter)
CCOC(=O)c1c(NC(=O)CSc2nnc(C)o2)sc(C)c1C	NALP3 yeast inh 52 (no result: NALP1 inh) | NALP3 yeast conf 54 | Casp1-ASC yeast inactive | NALP3 retest inactive
CCCCCCCC(=O)N/N=C/c1ccco1	none
Cc1ccc2sc(N(CCCN(C)C)C(=O)CCS(=O)(=O)c3ccccc3)nc2c1C	NALP3 yeast inh 53.5, NALP1 inh 84.1 | NALP3 yeast conf 76.6 | Casp1-ASC yeast 65.5 | NALP3 retest 53.9
O=C(Oc1c(Cl)cc(Cl)c2cccnc12)c1cccs1	NALP3 yeast inh 61 | NALP3 yeast conf 70 | Casp1-ASC yeast 83 | NALP3 retest 81
CCSc1nnc(NC(=O)c2ccccc2C)s1	NALP3 yeast inh 57 | NALP3 yeast conf inactive
C[C@H](CO)N1C[C@H](C)[C@@H](CN(C)C(=O)NC2CCCCC2)Oc2ccc(NC(=O)C3CC3)cc2C1=O	none (no result: PolyA inhibitor, EBNA-1 inhibitor, NALP3 yeast inh, NALP1 inh, ZTA counter)
CN(C)C(CNC(=O)c1ccc(S(=O)(=O)Nc2ccccc2F)cc1)c1ccco1 (configuration not stated)	none (no result: PolyA inhibitor, EBNA-1 inhibitor, NALP1 inh)
CCCCCNC(=O)C(=O)C1C(=O)Nc2ccccc21 (configuration not stated)	NALP3 yeast inh 52.3 (no result: NALP1 inh) | NALP3 yeast conf 70.7 | Casp1-ASC yeast inactive | NALP3 retest 51.1
Cc1cccc(NC(=O)CC23CC4CC(C2)CC(n2nnc(C)n2)(C4)C3)c1	none
CC(=O)c1ccc(OCCCC(=O)N2CCN(S(=O)(=O)c3ccc(C(C)C)cc3)CC2)cc1	none (no result: NALP1 inh)
Cc1cccc(OC(C)C(=O)Nc2ccc3c(c2)OCCO3)c1 (configuration not stated)	none (no result: PolyA inhibitor, EBNA-1 inhibitor, NALP3 yeast inh, NALP1 inh, ZTA counter)
Oc1cccc(-c2nc3ccccc3s2)c1	NALP3 yeast inh 73 | NALP3 yeast conf 84 | Casp1-ASC yeast 82 | NALP3 retest 69
CCCC[n+]1ccn(C2=C([O-])c3ccccc3C(=O)/C2=N\S(=O)(=O)c2ccccc2)c1	none
COc1ccccc1NC(=O)Nc1cccc(C)n1	NALP3 yeast inh 66 (no result: EBNA-1 inhibitor, ZTA counter) | NALP3 yeast conf 74 | Casp1-ASC yeast 55 | NALP3 retest 60
CSc1ncccc1C(=O)OCC(=O)c1ccc[nH]1	none (no result: PolyA inhibitor, EBNA-1 inhibitor, NALP1 inh, ZTA counter)
O=C(Nc1nnc(-c2ccco2)s1)c1ccccc1	NALP3 yeast inh 53.0 | NALP3 yeast conf 57.5 | Casp1-ASC yeast 57.4 | NALP3 retest inactive
CCCCN(c1ccccc1)S(=O)(=O)c1cccc(C(=O)Nc2c(C)n(C)n(-c3ccccc3)c2=O)c1	none (no result: PolyA inhibitor, EBNA-1 inhibitor, NALP3 yeast inh, NALP1 inh, ZTA counter)
C#C[C@]1(O)CC[C@H]2[C@@H]3CCc4cc(O)ccc4[C@H]3CC[C@@]21C	NALP3 yeast inh 55, NALP1 inh 49 | NALP3 yeast conf 68 | Casp1-ASC yeast 51 | NALP3 retest inactive
Cc1sc2nc(C3CC3)nc(SCC(=O)NCc3ccco3)c2c1C	NALP3 yeast inh 51.2 | NALP3 yeast conf inactive
O=C(Nc1cccc(Cl)c1)c1ccc2c(c1)OCCO2	NALP3 yeast inh 78 | NALP3 yeast conf 92 | Casp1-ASC yeast 86 | NALP3 retest 76
O=C(NC1CCCCCC1)c1c(O)c2cccc3c2n(c1=O)CCC3	none (no result: PolyA inhibitor, EBNA-1 inhibitor, dFosB act, NALP3 yeast inh, ZTA counter)
COc1ccc(C2(C)CC(C)(C)Nc3ccccc32)cc1 (configuration not stated)	NALP3 yeast inh 55 | NALP3 yeast conf 51 | Casp1-ASC yeast inactive | NALP3 retest inactive
CN(C)C(CNC(=O)c1cc(S(=O)(=O)N(C)Cc2ccccc2)ccc1Cl)c1ccco1 (configuration not stated)	none (no result: NALP1 inh)
COCCn1c(SCc2ccc(C(=O)OC)o2)nc2ccccc2c1=O	none (no result: PolyA inhibitor)
CCOC(=O)c1ccc2c(c1)nc(COc1ccc(OC)cc1)n2CC	NALP3 yeast inh 61 | NALP3 yeast conf 61 | Casp1-ASC yeast inactive | NALP3 retest inactive
Cc1ccc(-c2cc(-c3ccccc3)no2)c(O)c1	none (no result: NALP3 yeast inh)
CC(C)(c1cc(Br)c(O)c(Br)c1)c1cc(Br)c(O)c(Br)c1	NALP3 yeast inh 53 (no result: PolyA inhibitor, EBNA-1 inhibitor, NALP1 inh) | NALP3 yeast conf 49
Cc1cccc2sc(NC(=O)Cn3c(C)csc3=O)nc12	none (no result: PolyA inhibitor, EBNA-1 inhibitor, NALP1 inh, ZTA counter)
CC(=O)Nc1cccc(-c2nc3ccccc3s2)c1	NALP3 yeast inh 54 (no result: PolyA inhibitor) | NALP3 yeast conf inactive
O=C(Nc1ccc(-c2nc3ccccc3o2)cc1)C1CCCO1 (configuration not stated)	NALP3 yeast inh 55 | NALP3 yeast conf 72 | Casp1-ASC yeast 60 | NALP3 retest inactive
Cc1nc(SCC(=O)NC2CCCC2)c2c(C)c(C)sc2n1	NALP3 yeast inh 54.4 | NALP3 yeast conf 56.4 | Casp1-ASC yeast inactive | NALP3 retest inactive
COc1ccccc1CN(C)C(=O)c1ccc(S(=O)(=O)Nc2c(C)n(C)n(-c3ccccc3)c2=O)cc1	none (no result: PolyA inhibitor, EBNA-1 inhibitor, NALP1 inh, ZTA counter)

Compound activity (PubChem BioAssay)
